# From PubChem BioAssay (NCATS)
# Unmarked numbers belong to inactive results. Active and inactive are the calls of the source. How the calls were made is not given here.
# Assay: Immunotoxin (SS1P) sensitization/mitigation study. Vehicle arm (DMEM) (AID 1159513)
# Details: cell viability with vehicle (DMEM); series mostly up to 46.1 µM; activity, % of control (viability): at the top concentration
# Potency means the concentration at half of the fitted maximal effect.
SMILES,Potency,"activity, % of control (viability)"
Nc1ccc(C(=O)c2cc3c(ccc4ccccc43)[nH]2)cc1,1.18 µM (active),
CCCCCCCCCCCCCCCCCCOP(=O)([O-])OC1CC[N+](C)(C)CC1,,98.3% [at 29.8 µM]
COc1ccc(OC)c(-c2nnc3ccc(-c4ccc(OC)c(O[C@@H]5CCOC5)c4)nn23)c1,8.33 µM (active),
Cc1ccc2c(c1)C(=O)[C@@]1(O)CCN(c3ccccc3)C1=N2,,87%
CC(C)C[C@H](NC(=O)CNC(=O)c1cc(Cl)ccc1Cl)B(O)O,0.118 µM (active),
CC1=C[C@@H]2[C@@H]([C@@H](O)C[C@@]3(C)[C@H]2C[C@@H](C)[C@]3(O)C(=O)CO)[C@@]2(C)Cc3cnn(-c4ccccc4)c3C=C12,23.5 µM (active),
COc1cc2c(cc1O)CC[C@@H]1[C@@H]2CC[C@]2(C)[C@@H](O)CC[C@@H]12,0.833 µM (active),
CC(C)Oc1cc(Nc2nc(N[C@@H](C)c3ccc(F)cn3)ncc2Cl)[nH]n1,20.9 µM (active),
C=CCn1c(=O)c2cnc(Nc3ccc(N4CCN(C)CC4)cc3)nc2n1-c1cccc(C(C)(C)O)n1,0.166 µM (active),
CC=C1NC(=O)[C@H]2CSSCCC=C[C@H](CC(=O)N[C@H](C(C)C)C(=O)N2)OC(=O)[C@H](C(C)C)NC1=O,0.0019 µM (active),
Cc1ccc(C(=O)Nc2ccc(CN3CCN(C)CC3)c(C(F)(F)F)c2)cc1C#Cc1cnc2cccnn12,6.62 µM (active),
O=S(=O)(N=Cc1c(O)ccc2ccccc12)c1cccs1,,92.6%
C[C@@H](Oc1cc(-c2cnn(C3CCNCC3)c2)cnc1N)c1c(Cl)ccc(F)c1Cl,18.7 µM (active),
NC(=O)c1ccc(-c2nc(-c3ccc4c(c3)OCCO4)c(-c3ccccn3)[nH]2)cc1,,84.7%
CC1=C(CO)C(=O)O[C@@H]([C@@H](C)[C@H]2CC[C@H]3[C@@H]4C[C@H]5O[C@]56[C@@H](O)C=CC(=O)[C@]6(C)[C@@H]4CC[C@]23C)C1,3.72 µM (active),
Cc1ccc(C(=O)N(CCCN)[C@@H](c2nc3cc(Cl)ccc3c(=O)n2Cc2ccccc2)C(C)C)cc1,0.0053 µM (active),
CC(C)(C)OC(=O)Nc1ccc(-c2cc(C(=O)NCCCCCCC(=O)NO)no2)cc1,1.18 µM (active),
CCCCCN(CCC12CC3CC(CC(C3)C1)C2)C(=O)NCCCc1ccncc1,23.5 µM (active),

SMILES,Potency,"activity, % of control (viability)"
Fc1ccc(Cl)cc1-c1nc(Nc2ccncc2)c2nccnc2n1,,105%
c1ccc2c(-c3cnn4cc(-c5ccc(N6CCNCC6)cc5)cnc34)ccnc2c1,18.7 µM (active),
CCC(=O)N[C@H]1CC[C@H](C(=O)N(C)c2ccc(-c3nc4ccccc4o3)cc2)C1,7.43 µM (active),
Cc1ccc(S(=O)(=O)Nc2cc(Cl)ccc2C(=O)Nc2nc(-c3ccccc3)cs2)cc1,2.09 µM (active),
CCCCCCCc1ccc(CCc2cccc(O)c2C(=O)O)cc1,18.7 µM (active),
COc1cc(=C2C=c3ccccc3=N2)[nH]c1=Cc1[nH]c(C)cc1C,6.62 µM (active),
CCNC(=O)c1noc(-c2cc(C(C)C)c(O)cc2O)c1-c1ccc(CN2CCOCC2)cc1,0.0021 µM (active),
COc1cc2c(Oc3ccc(-c4cnc(Nc5ccc(F)cc5)n(C)c4=O)cc3F)ccnc2cc1OCCCN1CCOCC1,20.9 µM (active),
CC(C)(C)c1cc(C(=O)O)c(NC(=O)Nc2ccc3[nH]ncc3c2)s1,,104%
Cc1ccc(F)c(NC(=O)Nc2ccc(-c3cccc4[nH]nc(N)c34)cc2)c1,13.2 µM (active),
CC(C)c1ccccc1Cc1cc(C(=O)Nc2ccc(S(=O)(=O)c3ccccc3C(C)(C)C)cc2)c(O)c(O)c1O,3.72 µM (active),
CC(C)C(=O)Nc1ncc(-c2cc(C(F)F)nn2-c2c(Cl)cccc2Cl)s1,18.7 µM (active),
CC(C)C[C@@H](C(=O)N[C@H](C(=O)OC1CCCC1)c1ccccc1)[C@H](O)C(=O)NO,16.6 µM (active),
C[C@H](NC(=O)Cc1cc(F)cc(F)c1)C(=O)N[C@@H]1C(=O)N(C)c2ccccc2-c2ccccc21,,81%
C=C1C(=CC=C2CCC[C@]3(C)[C@@H]([C@H](C)C=C[C@H](C)C(C)C)CC[C@@H]23)C[C@@H](O)C[C@@H]1O,,101%
O=c1cc(N2CCOCC2)oc2c(-c3cccc4c3sc3ccccc34)cccc12,29.6 µM (active),
COc1ccccc1-c1cccc(-c2c(O)c3cc(C#N)c(Cl)cc3[nH]c2=O)c1,,87.6%
